# This is a sample that favours compounds with a hit; in the whole collection about 3.3% have one here.
# PI4K2A inh = inhibitors of human PI4K2A; Q9BTU6; purified PI4K2A, ADP-Glo luminescence, 1 h; stronger effect = lower value; activity change, negative = inhibition, % at 76.9 µM; 0.13% of 420,000 active; in the data active = activity change below about -50%; inconclusive = mostly about -30% to -49%;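 also: -100% = wells without enzyme as full effect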
#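 In this quantitative HTS, ADP production by PI4K2A was quantified luminescently after 1 h at ambient temperature; 100 microM adenosine served as plate-quality control.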
# PI5P4K alpha inh = inhibitors of human PI5P4K alpha | PI5P4Kalpha enzyme, ADP-Glo luminescence, 60 min; stronger effect = lower value | 1.2% of 330,000 active | max response, %; active = max response of -50% or lower; inconclusive = between -30% and -50%; inactive = -30% or higher; also: value at the top dose of about 77 µM; % is scaled to controls: 0 for no effect and ±100 for the full control effect
#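 Human PI5P4Kalpha with substrate in 0.038 M HEPES pH 7.4, 0.28 mM EGTA, 0.1% CHAPS, 5% DMSO; reaction started with 5 microM ATP (final), 60 min at room temperature. ADP formed read by ADP-Glo luminescence.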
# D3 ag = activates the human D3 dopamine receptor; P35462; D3R DiscoveRx beta-arrestin cells, luminescence, 90 min; max activation, %; 0.58% of 410,000 active; AID 652048; in the data active = max activation above about 30%; also: 0% is about no effect
# Target sequence (P35462 whole entry, looked up): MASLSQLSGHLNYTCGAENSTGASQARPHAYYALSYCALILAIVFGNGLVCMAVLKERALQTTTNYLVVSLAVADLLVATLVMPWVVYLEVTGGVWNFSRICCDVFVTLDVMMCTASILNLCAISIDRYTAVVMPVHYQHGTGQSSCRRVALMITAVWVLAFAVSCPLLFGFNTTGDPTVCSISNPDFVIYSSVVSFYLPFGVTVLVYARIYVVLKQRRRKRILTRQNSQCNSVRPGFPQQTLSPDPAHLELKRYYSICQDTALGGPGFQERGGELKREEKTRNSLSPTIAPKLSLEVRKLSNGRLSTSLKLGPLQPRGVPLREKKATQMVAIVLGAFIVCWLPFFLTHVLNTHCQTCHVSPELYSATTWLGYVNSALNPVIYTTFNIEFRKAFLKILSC
#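 Agonist mode: compounds and dopamine controls were applied to plated cells for 90 min at 37 degrees C after an overnight attachment at 1500 cells/well. Luminescent read-out followed 30 - 60 minutes at room temperature with DiscoveRx detection reagent.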
# LDHA block = blocks human lactate dehydrogenase A. 0.15% of 480,000 active. P00338. purified LDHA, NADH/diaphorase-resazurin fluorescence; stronger effect = lower value. activity change, % (values are at about 110 or 230 µM). AID 1347041; in the data active = activity change below about -30%; inconclusive = mostly about -25% to -30%;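 also: plate controls were DMSO wells for no effect and wells without enzyme for full effect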
#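 Human LDH5 (2 nM) was incubated with 0.06 mM NADH and 0.2 mM pyruvate for 5 min at room temperature in Tris pH 7.4. Remaining NADH was coupled through diaphorase/resazurin, and resorufin fluorescence was read at 0 and 20 min.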
# D3 antag = antagonists of human D3 dopamine receptor | D3R cells, DiscoveRx beta-arrestin luminescence, antagonist mode; stronger effect = lower value | max response, negative = inhibition, % | 2.5% of 360,000 active; in the data active = max response below about -50%; inconclusive = no clear call, values can overlap the other calls; also: % is scaled to controls: 0 for no effect and ±100 for the full control effect
#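 Cells plated overnight at 1500 cells/well, then exposed to library compounds with dopamine controls for 90 minutes at 37 degrees C. DiscoveRx reagent added for 30–60 minutes at room temperature; luminescence read, quantitative HTS format.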
# Active calls of the source: *; ? = inconclusive; . = no result given.
SMILES,PI4K2A inh,PI5P4K alpha inh,D3 ag,LDHA block,D3 antag
COCCN(CCOC)C(=O)/C=C/c1ccsc1,.,.,.,11,.
CCn1c(CN2CCC(C)CC2)nc2cc(NC(=O)c3ccc([N+](=O)[O-])cc3)ccc21,1,.,60*,0,.
Cc1ccc(Nc2nc(=O)c3cccnc3s2)cc1,-3,.,-15,1,-102*
C=C(C)COc1ccc(-c2[nH]ncc2Oc2ccccc2OCC)c(O)c1,1,17,-6,-2,?
O=C(CCN1CCN(c2ccc([N+](=O)[O-])cc2)CC1)c1ccc(Cl)cc1,15,-5,-9,0,-17
COc1ccccc1N1CC(C(=O)NCCNC(=O)c2cn(C)c3ccccc23)CC1=O (configuration not stated),.,.,.,3,.
CN(Cc1ccccc1)C(=O)Nc1c(Cl)cccc1Cl,3,1,-7,-2,-51*
COc1ccc(OCC(=O)Nc2ccc3nn(-c4ccc(OC)cc4)nc3c2)cc1,-1,.,62*,-6,.
c1ccc(CNc2c(-c3cccc(SC4CCCCC4)c3)nc3ccccn23)cc1,-3,1,43*,0,90
Cc1ccc(S(=O)(=O)N2CN(Cc3ccco3)c3nc4ccccc4nc32)cc1,-12,2,-7,-2,23
Cc1cc2oc(=O)cc(Cn3ncc(Cl)c(Cl)c3=O)c2cc1Cl,6,-27,-10,-4,-77*
O=C(Cn1cccc1C(=O)c1ccccc1)NCCCN1CCOCC1,-6,-5,4,-4,15
COC(=O)C(F)(Sc1c(C)n(C)n(-c2ccccc2)c1=O)C(F)(F)F (configuration not stated),4,.,-1,-6,-60*
C/C(=N/OC(=O)c1ccc(C)cc1)c1cccs1,-80*,-25,-1,-11,-3
O=C(CCCOc1ccccc1)N1CCN(c2ccccc2)CC1,-16,0,-20,2,-53*
CC(=O)c1cccc(NC(=O)C2=CC(c3ccc4c(c3)OCO4)=NS(=O)(=O)N2C)c1,4,-2,-21,-2,-62*
NC(=O)CN1CCC(NC(=O)c2cccc(Cl)c2)CC1,.,.,.,0,.
CNC(=S)NNC(=O)C(Sc1ccccc1)c1ccccc1 (configuration not stated),.,.,.,-32*,.
O=C(Cn1ccc2c(Cl)cccc21)NCc1ccccc1,.,.,.,0,.
O=C(NC1CCCC1)C(c1ccncc1)N(C(=O)Cc1cccs1)c1ccc(F)cc1 (configuration not stated),-2,-3,38*,-1,11
Cc1cccc(OCCC(=O)NCC(c2ccccc2)N(C)C)c1 (configuration not stated),3,.,-5,-9,-60*
CCC(C)NCCCCOc1ccc(C)cc1[N+](=O)[O-] (configuration not stated),8,.,-30,-17,-93*
COc1cc(/C=C2\SC(=Nc3cccnc3)NC2=O)cc(OC)c1OC,-3,-89*,-6,-9,-17
CC(CNC(=O)c1cc(-c2ccccc2)no1)N1CCOCC1 (configuration not stated),.,.,.,-5,.
COc1cc(NC(=O)NCCN2CCN(c3ccccc3)CC2)cc(OC)c1OC,7,-1,-25,3,-12
SMILES,PI4K2A inh,PI5P4K alpha inh,D3 ag,LDHA block,D3 antag
COC(=O)c1ccc(/C=C2\NC(=S)N(C)C2=O)cc1,.,.,.,-2,.
O=C1c2ccccc2C(=O)N1SC1CCCCC1,15,1,1,1,-92*
CCN(CC)CCn1c(NCc2cccc(OC)c2)nc2ccccc21,2,0,-7,-4,-86*
CCCC(=O)NC(c1ccc(C)cc1)c1ccc2cccnc2c1O (configuration not stated),3,-1,31*,9,-26
S=c1[nH]nc(-c2cc(-c3ccccc3)n[nH]2)n1/N=C/C=C/c1ccccc1,-3,-25,-16,-8,-26
CCONC(=O)C(C)NC(=O)OCc1ccccc1 (configuration not stated),.,.,.,1,.
Cc1ccccc1OCCC(=O)Nc1ccc(S(=O)(=O)N2CCCC2)cc1,3,3,-19,0,-87*
CN1CCc2c(sc(/N=C/c3cc(Cl)ccc3O)c2C#N)C1,2,-10,21,7,-50*
C[C@H](NC(=O)c1[nH]cnc1C(=O)Nc1ccc(CNC(=O)OC(C)(C)C)cc1)C(=O)OC(C)(C)C,0,0,39*,1,97
O=C(/C=C/c1ccc(Cl)cc1)c1ccc(O)cc1,.,.,.,6,.
O=C(O)c1ccc(-c2nc(-c3cccc(C(F)(F)F)c3)cs2)cc1,3,-18,0,-2,2
CC(=O)N1CCN(Cc2cc(=O)oc3cc(C)c(C)cc23)CC1,0,-4,-4,-10,-80*
Cc1nc(-c2ccc(C(=O)N3CCCC3)cc2)cs1,-56*,?,-10,-12,-21
C[C@@H]1NC(=O)c2cc([N+](=O)[O-])cc(I)c2OCC[C@@H](C(N)=O)NC(=O)[C@H](CCCCN)NC1=O,-3,-3,0,1,11
O=C(Nc1ccccc1)C1=C(c2ccccc2)S(=O)(=O)CCO1,.,.,.,5,.
CCCN(C(=O)C1Cc2ccccc2C(=O)O1)c1c(N)n(Cc2ccccc2)c(=O)[nH]c1=O (configuration not stated),.,.,.,13,.
CCc1nc(C)ccc1OCC(=O)NCCCN(C)C,-10,.,-1,-33*,?
COc1cccc(OC)c1OCCCN1CCC(Cc2ccccc2)CC1,-2,-1,-20,-23,-95*
CC(C)CC1C(C#N)=C(N)OC2=C1C(=O)CC(c1ccccc1)C2 (configuration not stated),1,-8,-16,0,-63*
COc1ccccc1C1CCN(Cc2ccccc2Cl)CC1,1,6,-42,-8,-75*
Cc1cccc(-c2cc(C(=O)Nc3nccs3)c3ccccc3n2)c1,.,.,.,5,.
O=C(Nc1nc(-c2ccccn2)cs1)c1cc2ccccc2o1,-5,-20,-8,5,-2
NC(=O)CCN1CCCCC1,-9,2,0,-6,3
Cc1ccc(S(=O)(=O)N2CCN(S(=O)(=O)c3ccc4c(c3)OCCCO4)CC2)cc1,.,.,.,-5,.
CC1CCC2(CC1)N=C(c1ccc(Cl)cc1Cl)C(=S)N2 (configuration not stated),.,.,.,-8,.
